Reference: PubChem BioAssay (NCI)
About 83,000 compounds went through this panel and 20% of them were active in at least one assay; those are over-represented in the sample as a whole.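 A percent growth of 40 corresponds to 60% growth inhibition; 0 means no net growth; -100 means all cells died. Active threshold: below 10.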 Unmarked numbers belong to inactive results. Activity calls are given as the source filed them.

What follows are molecules tested on NCI/ADR-RES ovarian (assay: NCI-60 one-dose screen, 48 h (100 = growth as untreated, 0 = no growth, -100 = all killed)). Details: 10 µM unless noted.
Method: Growth inhibition of the NCI/ADR-RES human […] tumor cell line is measured as a screen for anti-cancer activity. Cells are grown in 96 well plates and exposed to the test compound for 48 hours. Compounds are tested at a single concentration, which is 10^-5 M for most compounds. The reported endpoint is percent growth (GI% or GIPRCNT), where numbers from 0 - 100% represent growth inhibition, and numbers from -100% - 0 represent cell death. For example, a value of 40 represents 60% growth inhibition. A value of 0 means no net growth occurred over the course of the experiment. A value of -40 indicates 40% of cells at the beginning of the experiment died by the end of the experiment. A value of -100 means all cells are dead at the end of the experiment.
NCI-60 Human Tumor Cell Lines Screen was performed using the standard one-dose NCI protocol, which is described in more detail at https://dtp.cancer.gov/discovery_development/nci-60/default.htm.
Compounds with GIPRCNT values below 10 were considered active. Activity score was based on GIPRCNT using the following formula: […]
Score is 0 for GIPRCNT values of 100 or above, 50 for GIPRCNT values of 0, and 100 for GIPRCNT values of -100.

SMILES	growth
CCCc1cc(CCC)n2nc(N)nc2n1	109%
NC(=N\N=C/c1ccc(Cl)cc1Cl)/C(N)=N\N=C/c1ccc(Cl)cc1Cl	82.3%
COc1ccc(Nc2nc(Nc3cc(C)[nH]n3)c3cc(OC)c(OC)cc3n2)cc1	-63.7% [20 µM] (active)
COC(=O)c1nc(-c2ccccc2)oc1S(=O)(=O)NCC(c1ccc(Cl)cc1)N1CCCCC1 (stereo not given)	89%
N/C(=N\c1nc2ccccc2s1)NC(=O)Nc1ccccc1	17.6%
Cc1cccc(CN(Nc2ccccc2)c2ccccc2)n1	102%
C(CCCSC1=NCCN1)CCSC1=NCCN1	94.4%
[2H]C([2H])([2H])Oc1ccc(/C=C/C(=O)/C=C(O)/C=C/c2ccc(OC([2H])([2H])[2H])c(OC([2H])([2H])[2H])c2)cc1OC([2H])([2H])[2H]	41.5%
CC(C)=CCC[C@](C)(O)C1CC[C@]2(C)[C@@H]1CC[C@@H]1[C@@]3(C)CC/C(=N\OCCC#N)C(C)(C)[C@@H]3CC[C@]12C (stereo not given in full)	97.7%
O=C1c2c(c3c4cccnc4[nH]c3c3ccc4ccccc4c23)C(=O)N1O	94.3%
Cc1ccc2c(n1)C[C@H](C(C)(C)O)CC[C@H]2C	104%
Cc1cc(=O)oc2cc(Oc3nc(-c4ccccc4)cn4c(-c5ccccc5)cnc34)ccc12	45.4%
O=C(Nc1ccc(Oc2cccc(F)c2)c(Cl)c1)c1cnccn1	9.06% (active)
COc1cc(C(=O)/C=C/c2c(-c3cccs3)nc3sc(C)cn23)cc(OC)c1OC	-35.4% (active)
Cn1cc(-c2nc(-c3c[nH]c4c(Cl)nccc34)cs2)c2ccccc21	98%
COC(=O)c1nc(-c2ccccc2)oc1S(=O)(=O)N1CCN(c2ccc(OC)cc2)CC1	104%
Cc1[nH]c(C(=O)Nc2ccccc2OC2CCNC2)c(Cl)c1Cl (stereo not given)	86.7%
O=S(=O)(Nc1ccc(Br)cc1)c1ccc(-c2cnc(C3CC3)o2)cc1	-2.19% (active)
O=C(Nc1ncc(Cc2ccccc2Cl)s1)c1ccc2c(c1)OCCO2	14.5%
C#Cc1ccc(NC(=O)Cc2ccc(/C=C/C(=O)c3nccn3C)cc2)cc1	34.5%

SMILES	growth
Nc1nc(=O)n([C@H]2CC=C(CO)O2)cc1F	104%
N#C/C(=C\c1cccc2cnccc12)N1N=NC2C=CC=CC21 (stereo not given)	42.7%
Nc1nc(N)c2c(n1)NC(c1cccc(Nc3ccnc4cc(C(F)(F)F)ccc34)c1)CC(c1ccc(Cl)cc1)=N2 (stereo not given)	54.4%
COc1ccc(Nc2nccc(Nc3ccc4[nH]ncc4c3)n2)cc1	17.7%
CCCCN(CCC#N)C(N)=O	109%
CCN(CC)c1ccc(/C=N/NC(=O)c2ccccc2Nc2ccnc(C(F)(F)F)c2)c(O)c1	17.3%
C=C(C)Cn1c(SCC(=O)c2cccs2)nc2sc3c(c2c1=O)CCCC3	43.9%
CC(C)c1nc(N(C)S(C)(=O)=O)nc(-c2ccc(F)cc2)c1/C=C/C(=O)C[C@@H](O)CC(=O)O	107%
O=C(Nc1ccc2[nH]ncc2c1)c1csc(Nc2ccccc2)n1	16.5%
CNC1=C([N+](=O)[O-])C(c2ccc(OC)cc2)C(C#N)=C(c2ccc[nH]2)O1 (stereo not given)	110%
O=C1c2ccccc2-c2c1c1ccncc1c(=O)n2CCCn1ccnc1	53.6%
O=C(Nc1cccc(Cn2c(=O)[nH]c3ccc(Oc4ncccn4)cc3c2=O)c1)c1cccc(Cl)c1	77.5%
COc1cc(/C=C2\CN(S(=O)(=O)c3ccc(C)cc3)C/C(=C\c3cc(CN4CCCC4)c(O)c(OC)c3)C2=O)cc(CN2CCCC2)c1O	77.8%
CCOc1ccc(-c2cc(C3(S(=O)(=O)c4ccc(C)cc4)CC=CC3)on2)cc1	71%
Nc1n[nH]c2cccc(C#Cc3cccc(C(=O)Nc4ccc(Cl)c(C(F)(F)F)c4)c3)c12	62.2%
CCN1CCN(CCOc2ccc(CNc3ccc4nc(CCC5CCCCC5)[nH]c4c3)cc2)CC1	73.5%
CCOC(=O)c1cnc2sc(-c3ccc(OC)cc3)nc2c1Cl	90%
Cc1cc2c(C(C)C)c(O)c(O)c(/C=N/O)c2c(O)c1-c1c(C)cc2c(C(C)C)c(O)c(O)c(/C=N/O)c2c1O	44%
N#Cc1c(-c2ccc(F)cc2)cc(-c2cccc(Cl)c2)[nH]c1=O	71.2%
O=S(=O)(c1ccc(NCSc2nc3ccccc3s2)cc1)c1ccc(NCSc2nc3ccccc3s2)cc1	102%
